Compound activity: PubChem BioAssay, National Center for Advancing Translational Sciences (NCATS)
A selection: hits, their analogues and other compounds. The true share with any hit is near 13%.
HCV inhibitor: HCV inhibition. Potency, µM (highest dose often 41.8 µM), for inactives: at the highest dose activity change, negative = inhibition, usual class: inhibitors. hit rate 3.4% among 340,000. Huh7.5.1 HCVcc-Cre infection, luciferase reporter, 44 h. AID 651820; active = well fitted inhibition curve with a large enough effect; inconclusive = small, poorly fitted or top-dose-only effect, or another doubt; inactive = no such curve, though single readings can be large or run the other way; note: potency is the fitted concentration of half-maximal effect; % is set by controls: 0 for no effect and ±100 for the full control effect
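Luciferase read-out (15 sec integration) after a 15 min room-temperature substrate step quantifies HCVcc-Cre infection. Cells, 1,000 per well, had compound added 4 h post-plating, then virus at ~0.5 moi, and were cultured 44 h.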
Lassa entry inh: blocks Lassa virus binding to or entry into cells | Lassa virus pseudotype entry inhibition, cell reporter | Potency, µM (series often up to 37.9 µM), for inactives: at the highest dose activity change, negative = inhibition, hits mostly inhibitors | hit rate 1.2% among 300,000; calls by dose curve; tested in HEK293 cells; note: potency is the fitted concentration of half-maximal effect; % is set by controls: 0 for no effect and ±100 for the full control effect; nearly all actives have a fitted effect of over 50% in size
Shiga toxin inh: inhibitors of Shiga toxin in Vero cells | hit rate 9.2% among 290,000 | Vero cells, Shiga toxin protein synthesis inhibition reporter | inhibition, % at 38.7 µM; in the data active = inhibition mostly above about 28%, no sharp cut-off; inactive = mostly below about 43%; note: 0% is about no effect
Marburg entry inh: inhibitors of Marburg virus binding or cell entry; Marburg virus pseudotyped entry inhibition, cell reporter; Potency, µM (doses to about 37.8 µM), inactives show at the highest dose activity change, negative = inhibition, actives largely listed as inhibitors; hit rate 1.8% among 300,000; AID 540276; calls by dose curve; tested in HEK293 cells; note: potency is the fitted concentration of half-maximal effect; % is set by controls: 0 for no effect and ±100 for the full control effect
FMDV inh: antivirals against foot and mouth disease virus | FMDV antiviral cell-based qHTS | AID 1159524 | hit rate 1.2% among 410,000 | Potency, µM (highest dose often 57.9 µM), for the others: top-dose activity change, negative = inhibition, actives largely listed as inhibitors; calls by dose curve; tested in HEK293T cells; note: read-out not given here; potency is the fitted concentration of half-maximal effect; % is set by controls: 0 for no effect and ±100 for the full control effect; nearly all actives have a fitted effect of over 45% in size
CHX counter: counter-screen for Shiga toxin inhibitors: cycloheximide protein synthesis inhibition; AID 2314; hit rate 12% among 300,000; max response, %; cell reporter, cycloheximide protein synthesis inhibition counterscreen; in the data active = max response mostly above about 13%, no sharp cut-off; inactive = mostly below about 14%; note: read at 38.3 µM for the half of the compounds with a filed dose; 0% is about no effect
Active calls of the source: *; ? = inconclusive; · = not tested or not shown; [ ] = another dose, or the depositor's remark.

SMILES	HCV inhibitor	Lassa entry inh	Shiga toxin inh	Marburg entry inh	FMDV inh	CHX counter
COc1ccc(-c2noc(N3CCCC(C(=O)Nc4ccccc4F)C3)n2)cc1 (configuration not stated)	-24%	·	2	·	3%	6
Cc1ccc(NC(=O)N2CCCC2)cc1Cl	1%	16%	84*	?	29%	38*
COc1cccc(N=Nc2ccc3cccnc3c2O)c1	2µM*	·	62*	·	35%	30*
COc1ccc(C(=O)N=c2sccn2C)cc1	13%	-2%[46.1 µM]	71*	?	50%	33*
CN(C)C(Cc1ccccc1)C(=O)c1cccs1 (configuration not stated)	·	·	39	·	·	13*
CCN(CC)C(=O)c1sc(NC(=O)C(C)Sc2nc(-c3ccccc3)cc(C(F)(F)F)n2)c(C(=O)OC)c1C (configuration not stated)	·	-25%[46.1 µM]	·	?	-15%	·
CCN(CC)S(=O)(=O)c1cccc(C(=O)N/N=C(\C)c2cccs2)c1	-11%	?	74*	9%[46.1 µM]	12%	31*
Cc1cccc(C)c1NC(=O)c1sccc1SCc1cccc(C(F)(F)F)c1	-3%	5%	-3	?	?	2
N=c1c(S(=O)(=O)c2ccc(Cl)cc2)cc2c(=O)n3ccccc3nc2n1CCN1CCOCC1	13µM*	19%	-1	-20%	-11%	-1
CN(C(=S)Nc1cccnc1)c1ccc(O)cc1	8%	-10%	23*	-11%	-24%	9
CCCNC(=O)COc1coc(CN2CCN(c3ccccc3)CC2)cc1=O	-22%	·	-7	·	-19%	1
Cc1ccc(NCc2nc3ccccc3n2C)c(C)c1	18%	?	45*	2.5µM*	-1%	23*
O=C(NNc1ncnc2c1cnn2-c1ccccc1)c1ccccc1	·	-21%[46.1 µM]	·	·	30%	·
COC(CNC(=O)C(=O)NCC1OCCN1S(=O)(=O)c1ccccc1)OC (configuration not stated)	12%	?	·	10%	5%	·
CCCCCOc1ccc(Cl)cc1CN1CCOCC1	4%	0%	47	30%	-16%	24*
COc1ccccc1NC(=O)COc1ccc2c(c1)OCO2	1%	·	70*	·	39%	25*
COc1cc(OC)cc(C(=O)N2CCCC(c3nc(-c4ccc(C)o4)no3)C2)c1 (configuration not stated)	?	·	-2	-7%[46.1 µM]	-19%	1
CCOc1ccc(-c2nnc(NC(=O)Cc3ccc(OC)cc3)o2)cc1	-27%	·	26	-2%[46.1 µM]	11%	25
CC(=O)c1ccc(NC(=O)c2c(C)nn(-c3ccccc3)c2Cl)cc1	8%	1%	-8	?	0%	-3
COc1ccccc1N1CCN(C(=S)Nc2ccc(F)cc2)CC1	-13%	-34%[46.1 µM]	45*	-21%[46.1 µM]	-16%	34*
CCOC(=O)c1c(C)[nH]c(C)c1C(=O)COC(=O)/C=C/c1ccc(OC(F)F)cc1	32µM*	11µM*	-1	?	?	5
COc1ccc(CN2CCN(C(=O)Cn3c(=O)oc4cc(Cl)ccc43)CC2)c(OC)c1OC	3.5µM*	·	-8	·	-26%	-1
CCN1C(=O)c2n[nH]c(C(=O)OC)c2C1=O	?	13%	5	-2%[46.1 µM]	-11%	6
NC(=O)NC(c1ccc(Cl)cc1)c1ccccc1Cl (configuration not stated)	0%	7%[46.1 µM]	-5	-28%[46.1 µM]	-6%	-1
O=C(C1CCN(S(=O)(=O)c2ccc(Br)s2)CC1)N1CCN(c2cccc(C(F)(F)F)c2)CC1	·	8.9µM*	·	?	?	·
SMILES	HCV inhibitor	Lassa entry inh	Shiga toxin inh	Marburg entry inh	FMDV inh	CHX counter
CC(=NNC(=S)Nc1cccc(Cl)c1)c1ccccn1	?	1.1µM*	·	0.2µM*	-9%	·
c1ccc2c3c(ccc2c1)OCC1CONC31 (configuration not stated)	-9%	0%[46.1 µM]	6	12%[46.1 µM]	26%	15
COc1ccc(NC(=O)O/N=C/c2ccccc2)cc1	10%	·	79*	·	69%	40*
FC(F)Oc1ccc(-c2csc(=Nc3cccnc3)n2CC2CCCO2)cc1 (configuration not stated)	11µM*	?	3	?	8.9µM*	2
C/C(=N/OCC(=O)NCCCCCCNC(=O)CO/N=C(/C)c1cccs1)c1cccs1	22µM*	?	28	?	-18%	6
CC1CCCN(c2ccc([N+](=O)[O-])s2)C1 (configuration not stated)	-8%	·	12	·	14%	16*
CC1(C)CC2(CC(c3ccccc3F)c3cc(Cl)c(O)cc3O2)NC(=S)N1 (configuration not stated)	?	?	-20	?	?	-7
CCCCNc1oc(-c2cccs2)nc1S(=O)(=O)c1ccccc1	10µM*	?	-6	?	21%	-4
CCN(CC)CCNC(=O)CS(=O)Cc1nc(-c2ccc(Cl)cc2)oc1C (configuration not stated)	?	10%	-15	?	0%	-4
CSCCC(=O)N1CCN(CC(=O)N2CCCC2)CC1	12%	-1%	-7	0%[46.1 µM]	1%	-6
C/C(N)=C(/C#N)C(=O)CSc1nc2cc(Cl)ccc2c(=O)n1-c1ccc(C)cc1	7.1µM*	-11%	-46	3%	-17%	9
O=C(CNC(=O)c1ccc(Cl)cc1)OCc1nc2ccccc2s1	9%	-2%	20	12%[46.1 µM]	57%	7
C[C@@]1(C(=O)O)NCCc2cc(O)c(O)cc21	·	·	·	·	4%	·
CCOc1ccccc1C(=O)NC(C(=O)NCc1ccc(F)cc1)C(C)C (configuration not stated)	1%	-11%	-21	13%[46.1 µM]	-4%	13
Cc1cccnc1NC(=O)Nc1ccc(F)cc1	2%	28%	69*	21%	50%	30
Cc1cc(NC(=O)Nc2cccc(Cl)c2)n(-c2ccccn2)n1	11µM*	-8%	20	?	-12%	2
O=C(COC(=O)c1cccnc1Cl)c1ccc(Cl)s1	-20%	·	·	·	10%	·
CCN1CCCC1CN(Cc1cc2ccc(C)cc2[nH]c1=O)C(=S)Nc1ccccc1OC (configuration not stated)	-12%	-18%	-3	?	-15%	-3
Brc1cccc(-c2n[nH]c(-c3ccccc3)n2)c1	?	-7%	146*	-24%	4%	64*
CCOC(=O)c1sc(NC(=O)CSC(=S)N2CCN(C)CC2)nc1C	13µM*	-16%	26	?	-14%	8
c1ccc(CSCc2cn3ccsc3n2)cc1	-3%	2%	12*	19%	8%	39*
COc1ccc(C2/C=C\CN(CC(C)C)C(C)C(=O)N2Cc2ccc(F)cc2)cc1 (configuration not stated)	·	·	142*	·	·	31*
CNC(=O)CSc1nc2c(c(=O)n(C)c(=O)n2C)n1Cc1ccc(C)cc1	0.63µM*	-15%	-9	1%	·	-1
CCOC(=O)Cn1nnnc1C(C(C)C)N(Cc1cc2c(C)cc(C)cc2[nH]c1=O)C1CCCC1 (configuration not stated)	12%	?	-6	8.9µM*	?	3
